Methyltransferases – Primary Screen for Target Class Profiling of Small Molecule Inhibitors of Methyltransferases | calls only at 40 µM | 25,000 tested, 3.9% active | purified enzyme, MTase-Glo SAH luminescence; hits give low values | AID 1745853, 2022; call rule not given here
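Each enzyme was assayed with SAM and its substrate. SAH formation detected by MTase-Glo luminescence; single-point 40 uM screen[…].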
Calls only; i = inactive; + = active, no number; ! = not confirmed by another sample. This is one part of a sample in which hits are shown more often than they occur.

SMILES	Methyltransferases
CCCS(=O)(=O)Nc1ccc(F)c(C(=O)c2c[nH]c3ncc(-c4ccc(Cl)cc4)cc23)c1F	+
OC[C@H]1O[C@@H](OC(CCCCc2ccc(O)cc2)CCc2ccc(O)cc2)[C@H](O[C@@H]2OC[C@](O)(CO)[C@H]2O)[C@@H](O)[C@@H]1O (stereo partly specified)	i
Cc1noc2c(NCCCn3ccnc3)cc(-c3ccccn3)nc12	i
CCCCNC(=O)CCc1nnc2n(CCc3ccccc3)c(=O)c3ccccc3n12	i
CC(C)=CCC(O)/C(C)=C/CO[C@@H]1O[C@H](CO)[C@@H](O)[C@H](O)[C@H]1O (stereo partly specified)	+
COc1c(CCC(=O)O)cccc1O[C@@H]1O[C@H](CO)[C@@H](O)[C@H](O)[C@H]1O	+
O=C(/C=C/c1ccccc1)OC[C@]12O[C@H]1[C@@H](O)[C@@H]1C=CO[C@@H](O[C@@H]3O[C@H](CO)[C@@H](O)[C@H](O)[C@H]3O)[C@@H]12	+
Cc1cnc(CCNS(=O)(=O)c2cn(C)cn2)n1C1CCC1	i
CCCNC(=O)N1CC[C@@H]2[C@H]1C(=O)N(c1cccc(F)c1)C(=O)N2Cc1cccs1	i
CC(C)(C)c1ccc(-c2nc3ccccc3[nH]2)cc1	+
C[C@@]12C[C@]3(O)O[C@H](O1)[C@]1(COC(=O)c4ccccc4)[C@H]3C[C@@]12O[C@@H]1O[C@H](COC(=O)c2ccccc2)[C@@H](O)[C@H](O)[C@H]1O	i
CCCN1C(=O)c2cc(C(=O)NCCN3CCCCC3)nn2CC1(C)C(=O)NC1CCCC1 (stereo unspecified)	i
Cc1cccc(CN2CCc3nnc([C@@H]4C[C@@H](O)CN4C)n3CC2)c1	i
CN1CCN(CCCN2c3ccccc3Sc3ccc(Cl)cc32)CC1	i
CCOc1ccc(CN2C(=O)c3ccc(-c4ccco4)n3CC2(C)C(=O)NC2CCCCCC2)cc1 (stereo unspecified)	i
Cc1noc2c(NCCN3CCOCC3)cc(-c3ccsc3)nc12	i
CCCCNc1nc2c(-c3ccc(OC)cc3)nnn2c2ccccc12	i
CCN1CCC[C@@H]1CNC(=O)c1ccc2c(c1)NC(=O)/C(=C/c1ccccc1F)S2	+
C=C1CC2OC(=O)C(=C)C2C(OC(=O)/C(C)=C\C)CC2(C)OC1=CC2=O (stereo unspecified)	i
CC(=O)OC(CSC1CCC(=O)OC(C)CCC(=O)C1)C(=O)O (stereo unspecified)	i
O=C(O)C1CN(CCCP(=O)(O)O)CCN1 (stereo unspecified)	i
Cn1ccnc1CN1CCOc2cc([S+](=O)([O-])Nc3ccccc3)ccc2C1	i
CCC1C(=O)N(C)c2cnc(Nc3ccc(C(=O)NC4CCN(C)CC4)cc3OC)nc2N1C1CCCC1 (stereo unspecified)	+
Cc1ccc2oc([C@H]3CCN(C(=O)C4CC4)C3)nc2c1	i
COc1cc2nc(N3CCN(C)CC3)nc(NC3CCN(Cc4ccccc4)CC3)c2cc1OC	+!
SMILES	Methyltransferases
CN1CC(=O)N(C2CCNC2)Cc2c(NCCc3cccc(F)c3)ncnc21 (stereo unspecified)	i
COc1ccc2c(c1)c(CC(=O)O)c(C)n2C(=O)c1ccccc1	i
CCC(C)(C)C(=O)NCCc1noc(-c2ccccc2)n1	i
O=C(c1ccc(NS(=O)(=O)c2cccc3cccnc23)cc1)N1CCN(CC2CC2)CC1	i
O=C1OCCC1CCC(=O)N1CCc2c(nc(-c3ccccc3)[nH]c2=O)C1 (stereo unspecified)	i
Cn1cccc1C(=O)N1CC[C@H](CO)[C@H](NC(=O)C2CC2)C1	i
CN(C)CCOC(c1ccccc1)c1ccccc1	i
CC1(C)O[C@@]2(C)CC[C@@H]1C[C@@H]2OC1OC(CO)C(O)C(O)C1O (stereo partly specified)	+
CC(C)CCN1C[C@@H]2C[C@H]1C(=O)N(Cc1cccnc1)c1ccccc1O2	i
CC1(C)CC[C@]2(C(=O)O[C@@H]3O[C@H](CO)[C@@H](O)[C@H](O)[C@H]3O)CC[C@]3(C)C(=CCC4[C@@]5(C)C[C@@H](O)[C@H](O)C(C)(C)C5CC[C@]43C)C2[C@@H]1O (stereo partly specified)	+
CC12CCC3c4ccc(OC5OC(C(=O)O)C(O)C(O)C5O)cc4CCC3C1CCC2O (stereo unspecified)	i
O=C(O)CCc1conc1-c1ccc(F)cc1	i
C[C@]1(CO)[C@H]2Cc3sc(-c4ccsc4)nc3[C@@H](CC(=O)Nc3cccc(O)c3)[C@]2(C)CC[C@H]1O	i
CC(C)Cn1c(=O)c2ccccc2n2c(CCC(=O)NCc3ccc(Cl)cc3)nnc12	i
CCOC(=O)c1cc2n(n1)CC(C)(C(=O)NC1CCCC1)N(c1ccc(C)c(Cl)c1)C2=O (stereo unspecified)	i
Cc1ccsc1C(=O)N1CCN(c2cc(-c3cccs3)[nH]n2)CC1	i
CC(C)C[C@H](C(=O)O)c1cc(-c2ccc(C(F)(F)F)cc2)cc(-c2ccc(C(F)(F)F)cc2)c1	+
CC(C)Cn1c(=O)c2ccccc2n2c(CCC(=O)NCc3ccc(F)cc3)nnc12	i
Cc1ccc(NC2=CC(=O)c3sc(C)nc3C2=O)cc1	+
Cc1ccc(C)c(NS(=O)(=O)c2cc3c(cc2Cl)n(C)c(=O)n3C)c1	i
CC1(C(=O)NC2CCCCCC2)Cc2ccccc2C(=O)N1C1CCCC1 (stereo unspecified)	i
COC(=O)c1cc2n(n1)CC(C)(C(=O)NC1CCC(C)CC1)N(Cc1ccccc1C)C2=O (stereo unspecified)	i
CCOc1ccccc1CN1C(=O)c2cc3oc(C)cc3n2CC1(C)C(=O)NC1CCCCCC1 (stereo unspecified)	i
COc1cccc(CNC(=O)CCCn2ccc3cc(S(=O)(=O)N4CCCC4)ccc32)c1	i
CC(=O)N1CCN([C@H]2[C@@H]3OC[C@@H](O3)[C@@H](NCc3ccccc3O)[C@@H]2O)CC1	i
SMILES	Methyltransferases
c1cc(NC2CCNCC2)nc(-c2cnc3ccccn23)c1	+
CCOc1ccc(CCNS(=O)(=O)c2ccc3[nH]c4c(c3c2)CCCC4)cc1OCC	i
O=C(O)c1cc(-c2c(-c3ccccc3)nn3ccccc23)n[nH]c1=O	i
O=C1CCCCC(C(=O)N2CCCCC2)N1 (stereo unspecified)	i
Cc1cccc(N(C)C(=O)Cn2c(=O)oc3cc(S(=O)(=O)N4CCCCC4)ccc32)c1	i
O=C(/C=C/c1ccc(O)cc1)OC[C@H]1O[C@H](O[C@@]2(CO)O[C@@H](CO)[C@H](O)[C@H]2O)[C@H](O)[C@@H](O)[C@@H]1O	i
Cc1ccc(NC(=O)CSc2nnc3[nH]c(=O)c(C)nn23)c(C)c1	i
COc1cc(Nc2nc3c(s2)CCCC3c2ccccc2)ccc1-n1cnc(C)c1 (stereo unspecified)	i
CC(C)NC(=O)N1CCN(S(C)(=O)=O)[C@@H](C(=O)N[C@H](Cc2c[nH]c3ccccc23)C(N)=O)C1	i
Cc1ccc(C(C)C)c(O[C@@H]2O[C@H](CO)[C@@H](O)[C@H](O)[C@H]2O)c1	i
CCCN1C(=O)c2c(C(=O)NCc3ccccc3OCC)ncn2CC1(C)C(=O)NCc1ccc(F)cc1 (stereo unspecified)	i
O=C(O)C1CCCNC1 (stereo unspecified)	i
COc1ccc(-c2cc3n(n2)CC(C)(C(=O)NCc2ccccc2)N(Cc2ccc(Cl)cc2)C3=O)cc1 (stereo unspecified)	i
CC(C)COC(=O)N1CCCn2nc(-c3nc4ccccc4n3C)cc2C1	i
CCOc1ccccc1CN1C(=O)c2cc(-c3ccccc3)nn2CC1(C)C(=O)NCc1ccccc1 (stereo unspecified)	i
Cc1ccc(C)c(N2CCN(C(=O)CCc3nnc4n(CCC(C)C)c(=O)c5ccccc5n34)CC2)c1	i

High-throughput results as filed in PubChem BioAssay.
